Measured values published in PubChem BioAssay (Tox21).
Where “and” joins values, the source holds several entries; their conditions need not be identical. Equal entries are not always repeated. Records with an inconclusive call do not appear. More than one record can exist for a structure, and the calls need not agree. Calls of active or inactive are those of the source. Unless noted, the call rests on the fitted dose curve.

Tests used:
[1] = Nuclear factor erythroid 2-related factor 2/antioxidant responsive element (Nrf2/ARE) small molecule agonists: qHTS cell viability counter screen in human keratinocytes (AID 1919968; active means well fitted curve in the direction sought with a large enough effect in the repeat runs; an effect the other way counts as inactive or inconclusive; further: nearly all actives have a fitted effect of over 55% in size; further: potency means the concentration at half of the fitted maximal effect)
In short: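 Viability counter-screen: KeratinoSens reporter cells, DMSO-delivered compounds, 23 h at 37 C, CellTiter-Fluor fluorescence.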

[2] = target: Gonadotropin-releasing hormone receptor (Homo sapiens) (UniProt P30968); assay: Human gonadotropin-releasing hormone receptor (GnRHR) small molecule agonists, calcium flux assay in GnRHR-HEK293 cells (AID 1920063); further: nearly all actives have a fitted effect of over 35% in size
In short: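 Tox21-format agonist screen using human GnRHR-expressing HEK293 cells and a fluorescent calcium dye; kinetic 3-min fluorescence reading after compound addition, 15-point concentration series run in triplicate.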

[3] = target: KiSS-1 receptor (Homo sapiens) (UniProt Q969F8); assay: Human kisspeptin (KISS1R) small molecule agonists, calcium flux assay in KISS1R-HEK293 cells (AID 1920064; active means well fitted curve in the direction sought with a large enough effect in the repeat runs; an effect the other way counts as inactive or inconclusive)
In short: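 Intracellular calcium mobilization in KISS1R-HEK293 cells was recorded by fluorescence (Ex/Em 480/540) for 3 min following compound addition to cells pre-loaded 1 h with calcium dye.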

[4] = G protein-coupled receptor (GPCR) small molecule agonists, calcium flux assay: HEK293 wild type cell line counter screen (AID 1920065)
In short: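 In this agonist-mode screen, ATP is the positive control and DMSO the vehicle. Cells grow 18 h before a 1 h dye incubation at 37 C; signal is taken at Ex/Em 480/540 over 3 min.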

[5] = p53 small molecule agonists, cell-based qHTS assay with human liver microsomes (AID 1963577)
In short: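 p53RE-bla reporter cells were pre-incubated 5 h at 37 C, then treated with compounds plus human liver microsomes (0.5 mg/mL final) and NADPH (0.5 mg/mL final) for 16 h at 37 C. Beta-lactamase activity was read by LiveBLAzer fluorescence after 2 h at room temperature.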

[6] = p53 small molecule agonists, cell-based qHTS assay with human liver microsomes: qHTS cell viability counter screen (AID 1963579); further: nearly all actives have a fitted effect of over 45% in size; further: potency means the concentration at half of the fitted maximal effect
In short: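 p53RE-bla cells (4,000/well) were pre-incubated 5 h at 37 C, then given compounds in DMSO plus human liver microsomes (0.5 mg/mL final) and NADPH (0.5 mg/mL final) for 16 h at 37 C. Viability was read by CellTiter-Glo luminescence.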

[7] = p53 small molecule agonists, cell-based qHTS assay with rat liver microsomes: qHTS cell viability counter screen (AID 1963580); further: nearly all actives have a fitted effect of over 45% in size
In short: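 In HCT-116 cells carrying a p53 response element-bla reporter, compounds were metabolically activated in situ by rat liver microsomes with NADPH over 16 h. Cell ATP content then served as the cytotoxicity measure.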

[8] = p53 small molecule agonists, cell-based qHTS assay: qHTS cell viability counter screen (AID 1963581); further: nearly all actives have a fitted effect of over 45% in size
In short: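 Compounds are pinned onto HCT-116 p53RE-bla cells and left 16 h at 37 C. Following the reporter FRET read, ATP is quantified by CellTiter-Glo luminescence after 30 min at room temperature.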

[9] = p53 small molecule agonists, cell-based qHTS assay (AID 1963582; active means well fitted activation curve with a large enough effect in the signal ratio in the repeat runs, not every such curve was filed as active; the % refers to the signal ratio; further: potency means the concentration at half of the fitted maximal effect)
In short: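 Agonist activity was scored from beta-lactamase FRET fluorescence in p53RE-bla cells treated 16 h at 37 C with compounds in DMSO, substrate incubation being 2 h at room temperature.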

[10] = target: 5-hydroxytryptamine receptor 2A (Homo sapiens) (UniProt P28223); assay: 5-hydroxytryptamine receptor 2A (HTR2A) small molecule antagonists, cell-based qHTS assay (AID 1963586); further: nearly all actives have a fitted effect of over 45% in size
In short: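 Antagonist-mode intracellular calcium assay: DOI (4 nM) added after 5 min compound pre-incubation at room temperature to dye-loaded HTR2A-CHO cells. Fluorescence followed for 3 min, sampled every second.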

[11] = target: 5-hydroxytryptamine receptor 2A (Homo sapiens) (UniProt P28223); assay: 5-hydroxytryptamine receptor 2A (HTR2A) small molecule agonists, cell-based qHTS assay (AID 1963587); further: nearly all actives have a fitted effect of over 30% in size; further: potency means the concentration at half of the fitted maximal effect
In short: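 HTR2A-CHO cells, plated 18 h at 37 C/5% CO2, dye-loaded 1 h at 37 C; compounds in DMSO added by pin tool (agonist mode). Intracellular calcium flux read as kinetic fluorescence on FDSS over 2 min at 1 s intervals.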

[12] = target: Muscarinic acetylcholine receptor M1 (Homo sapiens) (UniProt P11229); assay: Cholinergic receptor muscarinic 1 (CHRM1) small molecule antagonists, cell-based qHTS assay (AID 1963588); further: nearly all actives have a fitted effect of over 40% in size
In short: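 CHRM1-CHO calcium-flux assay, antagonist mode. Cells were seeded 18 h, dye-loaded 1 h at 37 C and given compound for 5 min at RT, then acetylcholine was added at 50nM. FDSS fluorescence was read 3 min; 15 concentrations, three runs.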

[13] = target: Muscarinic acetylcholine receptor M1 (Homo sapiens) (UniProt P11229); assay: Cholinergic receptor muscarinic 1 (CHRM1) small molecule agonists, cell-based qHTS assay (AID 1963589); further: nearly all actives have a fitted effect of over 35% in size
In short: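 Stable CHRM1-CHO cells (human receptor) were incubated 18 h, dye-loaded for 1 h at 37 C and exposed to test compounds for agonist activity, with calcium-dependent fluorescence followed kinetically.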

[14] = cAMP Responsive Elements (CRE) small molecule agonists, cell-based qHTS assay (AID 1963590)
In short: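 FRET-based beta-lactamase readout (LiveBLAzer B/G, 2 h RT) quantified CRE activation in HEK 293T CRE-bla cells after 3 h treatment with DMSO-dissolved compounds.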

[15] = cAMP Responsive Elements (CRE) small molecule antagonists, cell-based qHTS assay (AID 1963591; active means well fitted inhibition curve with a large enough effect in the signal ratio in the repeat runs, not every such curve was filed as active; the % refers to the signal ratio)
In short: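 qHTS in CRE-bla HEK 293T cells: compound in DMSO, then 0.25 uM NKH477 (final), 3 h at 37 °C/5% CO2; beta-lactamase FRET read-out after 2 h substrate incubation.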

[16] = target: Beta-2 adrenergic receptor (Homo sapiens) (UniProt P07550); assay: Adrenergic beta2 receptor (ADRB2) small molecule antagonists, cell-based qHTS assay (AID 1963592); further: nearly all actives have a fitted effect of over 50% in size; further: potency means the concentration at half of the fitted maximal effect
In short: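 Cells (CHO, stable ADRB2 overexpression) incubated 18-20hr at 37C; compounds added from DMSO; agonist mix (1nM isoproterenol, 100uM IBMX, 25uM Ro-20-1724) added; 0.5hr RT; d2-cAMP and anti-cAMP-cryptate added; 1hr RT; 665/615 nm read.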

[17] = target: Beta-2 adrenergic receptor (Homo sapiens) (UniProt P07550); assay: Adrenergic beta2 receptor (ADRB2) small molecule agonists, cell-based qHTS assay (AID 1963593); further: potency means the concentration at half of the fitted maximal effect;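 on activation: CHO cells stably overexpressing human ADRB2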
In short: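 CHO cells stably over-expressing ADRB2 were plated overnight at 37C, then dosed with compounds plus a stimulation mix containing 100uM IBMX and 25uM Ro-20-1724 for 0.5hr at room temperature. cAMP was measured by HTRF competition, 1hr.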

[18] = target: D(2) dopamine receptor (Homo sapiens) (UniProt P14416); assay: Dopamine D2 receptor (DRD2) small molecule agonists, cell-based qHTS assay (AID 1963594); further: nearly all actives have a fitted effect of over 35% in size
In short: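 HEK293 cells stably expressing DRD2 were cultured 24 h at 37 C, then given Ro20-1724 (0.1 mM final) and compounds for 10 min at room temperature. NKH477 (200nM) was then added for 30 min. cAMP was read by HTRF.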

[19] = target: D(2) dopamine receptor (Homo sapiens) (UniProt P14416); assay: Dopamine D2 receptor (DRD2) small molecule antagonists, cell-based qHTS assay (AID 1963595; active means well fitted inhibition curve with a large enough effect in the signal ratio in the repeat runs, with a control signal flat; the % refers to the signal ratio)
In short: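 Stable D2 receptor HEK293 line, 24 h after seeding. Compound preincubated 10 min, then quinpirole (12 nM) with forskolin analogue NKH477 (200 nM), 30 min, room temperature. Detection by time-resolved FRET of cAMP.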

[20] = p53 small molecule agonists, cell-based qHTS assay with rat liver microsomes (AID 1963578)
In short: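 p53RE-bla cells were exposed to compounds together with rat liver microsomes (0.5 mg/mL final) and NADPH (0.5 mg/mL final) for 16 h at 37 C, then read by LiveBLAzer beta-lactamase fluorescence after 2 h at room temperature.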

Measured: Potency

Sequence of KiSS-1 receptor (Homo sapiens) (Q969F8 whole entry, looked up): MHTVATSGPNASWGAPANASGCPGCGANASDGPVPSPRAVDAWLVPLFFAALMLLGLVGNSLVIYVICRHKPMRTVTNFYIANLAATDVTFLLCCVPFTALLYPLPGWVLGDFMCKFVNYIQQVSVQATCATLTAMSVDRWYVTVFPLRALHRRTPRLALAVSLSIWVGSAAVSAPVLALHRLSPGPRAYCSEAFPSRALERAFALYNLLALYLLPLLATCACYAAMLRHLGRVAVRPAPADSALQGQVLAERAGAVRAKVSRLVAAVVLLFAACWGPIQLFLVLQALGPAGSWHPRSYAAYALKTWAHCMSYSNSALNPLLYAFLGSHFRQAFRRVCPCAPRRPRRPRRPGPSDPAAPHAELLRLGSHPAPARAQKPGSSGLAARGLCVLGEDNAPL
Sequence of Muscarinic acetylcholine receptor M1 (Homo sapiens) (P11229 whole entry, looked up): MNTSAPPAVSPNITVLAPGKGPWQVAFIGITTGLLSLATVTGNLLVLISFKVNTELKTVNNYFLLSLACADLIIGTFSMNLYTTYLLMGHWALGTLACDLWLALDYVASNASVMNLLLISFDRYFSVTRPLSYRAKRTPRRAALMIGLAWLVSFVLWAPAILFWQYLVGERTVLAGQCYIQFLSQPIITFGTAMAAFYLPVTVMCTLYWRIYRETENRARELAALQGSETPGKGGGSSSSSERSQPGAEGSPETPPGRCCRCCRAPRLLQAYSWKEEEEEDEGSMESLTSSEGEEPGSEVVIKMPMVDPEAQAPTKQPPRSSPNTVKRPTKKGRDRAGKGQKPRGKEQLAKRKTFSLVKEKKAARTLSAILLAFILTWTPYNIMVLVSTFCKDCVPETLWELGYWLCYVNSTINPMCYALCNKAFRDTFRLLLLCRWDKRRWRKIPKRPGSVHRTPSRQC
Sequence of 5-hydroxytryptamine receptor 2A (Homo sapiens) (P28223 whole entry, looked up): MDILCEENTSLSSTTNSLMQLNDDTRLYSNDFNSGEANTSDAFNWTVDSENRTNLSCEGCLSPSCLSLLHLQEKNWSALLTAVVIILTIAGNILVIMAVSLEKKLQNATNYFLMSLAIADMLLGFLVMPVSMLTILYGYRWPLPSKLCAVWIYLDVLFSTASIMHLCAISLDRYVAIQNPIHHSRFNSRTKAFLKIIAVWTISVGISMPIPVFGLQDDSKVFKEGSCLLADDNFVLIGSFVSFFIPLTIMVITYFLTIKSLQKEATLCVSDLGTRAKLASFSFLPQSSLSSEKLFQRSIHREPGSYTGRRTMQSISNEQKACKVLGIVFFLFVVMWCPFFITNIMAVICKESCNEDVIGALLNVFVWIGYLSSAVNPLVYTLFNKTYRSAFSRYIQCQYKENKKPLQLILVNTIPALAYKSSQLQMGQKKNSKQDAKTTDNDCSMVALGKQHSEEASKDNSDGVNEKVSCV
Sequence of Gonadotropin-releasing hormone receptor (Homo sapiens) (P30968 whole entry, looked up): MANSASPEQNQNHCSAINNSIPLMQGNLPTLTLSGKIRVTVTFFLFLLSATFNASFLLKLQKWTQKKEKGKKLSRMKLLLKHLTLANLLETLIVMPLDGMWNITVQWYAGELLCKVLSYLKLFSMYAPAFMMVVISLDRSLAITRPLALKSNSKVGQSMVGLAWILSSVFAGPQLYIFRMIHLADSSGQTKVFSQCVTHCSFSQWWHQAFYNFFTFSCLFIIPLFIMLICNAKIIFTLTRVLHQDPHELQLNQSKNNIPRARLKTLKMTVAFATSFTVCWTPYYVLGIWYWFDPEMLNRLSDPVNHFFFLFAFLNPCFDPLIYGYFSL
Sequence of D(2) dopamine receptor (Homo sapiens) (P14416 whole entry, looked up): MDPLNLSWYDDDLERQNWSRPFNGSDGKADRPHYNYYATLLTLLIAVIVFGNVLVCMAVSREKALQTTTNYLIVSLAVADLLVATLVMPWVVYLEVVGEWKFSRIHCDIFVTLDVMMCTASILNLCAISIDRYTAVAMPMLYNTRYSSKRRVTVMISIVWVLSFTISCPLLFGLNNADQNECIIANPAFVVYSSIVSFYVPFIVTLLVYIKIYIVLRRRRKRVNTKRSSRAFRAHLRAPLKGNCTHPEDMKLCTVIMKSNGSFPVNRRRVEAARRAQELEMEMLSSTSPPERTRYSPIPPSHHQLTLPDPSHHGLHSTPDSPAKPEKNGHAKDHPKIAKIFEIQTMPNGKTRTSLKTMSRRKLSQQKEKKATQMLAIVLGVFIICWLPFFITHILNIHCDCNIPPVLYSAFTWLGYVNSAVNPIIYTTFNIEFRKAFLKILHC
Sequence of Beta-2 adrenergic receptor (Homo sapiens) (P07550 whole entry, looked up): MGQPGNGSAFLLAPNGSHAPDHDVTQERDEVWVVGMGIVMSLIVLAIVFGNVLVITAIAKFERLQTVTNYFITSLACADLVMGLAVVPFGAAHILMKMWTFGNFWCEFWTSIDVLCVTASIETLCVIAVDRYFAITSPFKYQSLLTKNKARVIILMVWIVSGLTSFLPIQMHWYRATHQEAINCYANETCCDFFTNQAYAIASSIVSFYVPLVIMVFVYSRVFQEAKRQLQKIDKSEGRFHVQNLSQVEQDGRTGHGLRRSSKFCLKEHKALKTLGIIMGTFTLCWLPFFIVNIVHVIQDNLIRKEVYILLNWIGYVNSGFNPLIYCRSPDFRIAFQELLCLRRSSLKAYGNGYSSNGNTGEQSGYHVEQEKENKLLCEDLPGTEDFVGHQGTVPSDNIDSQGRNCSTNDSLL

COP(=O)(O)OC
not listed: [20]
inactive: all other assays above

CNc1cnn(-c2cccc(C(F)(F)F)c2)c(=O)c1Cl
not listed: [8] | [10] | [19]
inactive: all other assays above

CCCCCc1cc(O)cc(O)c1
not listed: [8] | [14] | [15] | [20]
inactive: all other assays above

CC(=O)CCC(C)=O
not listed: [11] | [15] | [17]
inactive: all other assays above

S=c1[nH]c2ccccc2[nH]1
not listed: [11] | [14] | [17]
inactive: all other assays above

O=C1CC(=O)NC(=O)N1
not listed: [6] | [13] | [15] | [17]
inactive: all other assays above

C[C@]12CCC(=O)C[C@@H]1CC[C@@H]1[C@@H]2CC[C@]2(C)[C@@H](O)CC[C@@H]12
35.9 µM (active) and inactive: [6]
active: [16] 9.7 µM
not listed: [10] | [11] | [12] | [13] | [14] | [15] | [17]
inactive: all other assays above

C=CC(=O)OCC(CC)CCCC (configuration not stated)
not listed: [6] | [16]
inactive: all other assays above

ClC1=C(Cl)C2(Cl)C3C(Cl)C(Cl)CC3C1(Cl)C2(Cl)Cl (configuration not stated)
active: [1] 30.5 µM and 43.3 µM | [17] 54.5 µM
not listed: [9] | [11] | [14] | [15] | [16] | [19]
inactive: all other assays above

CCC[CH2][Sn]([Cl])([Cl])[Cl]
not listed: [14] | [17]
inactive: all other assays above

CCOC(=S)S
active: [1] 27.3 µM and 18.3 µM
not listed: [13] | [14] | [16] | [17] | [18]
inactive: all other assays above

c1ccc2c(c1)-c1cccc3cccc-2c13
not listed: [17] | [20]
inactive: all other assays above

C=CCSSCC=C
not listed: [7] | [12] | [19]
inactive: all other assays above

CCOC(=O)c1ccccc1C(=O)OCC
not listed: [14]
inactive: all other assays above

S=C1NCCN1
not listed: [17]
inactive: all other assays above

CC(NC(C)(C)C)C(=O)c1cccc(Cl)c1 (configuration not stated)
not listed: [10] | [11] | [12] | [13] | [17] | [20]
inactive: all other assays above

Clc1ccc(Cl)c(Cl)c1
not listed: [10]
inactive: all other assays above

N#CCC#N
not listed: [11] | [20]
inactive: all other assays above

C=C(C#N)CCC#N
not listed: [13] | [16] | [17] | [20]
inactive: all other assays above

C#CCOC(C(=O)OCCN(C)C)(c1ccccc1)c1ccccc1
not listed: [12] | [17]
inactive: all other assays above

COC(=O)Nc1nc2ccccc2[nH]1
active: [9] 9.13 µM
not listed: [8] | [13] | [15]
inactive: all other assays above

COC(=O)Nc1cccc(OC(=O)Nc2cccc(C)c2)c1
not listed: [19] | [20]
inactive: all other assays above

CN=C=S
44 µM (active) and inactive: [11]
not listed: [19] | [20]
inactive: all other assays above

CN(C)CCC#N
not listed: [8] | [12] | [17]
inactive: all other assays above

O=C(O)CCCOc1ccc(Cl)cc1Cl
inactive and 29.4 µM (active): [6]
not listed: [9] | [13] | [14] | [15]
inactive: all other assays above

c1ccoc1
not listed: [11]
inactive: all other assays above

OCCCCO
not listed: [15]
inactive: all other assays above
